Experimental data published in PubChem BioAssay (NCI).
About 83,000 compounds went through this panel and 20% of them were active in at least one assay; those are over-represented in the sample as a whole.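 Testing used 96-well plates and a 48-hour single-concentration exposure. Example: -40 means 40% of the starting cells died.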 Unmarked numbers belong to inactive results. Calls of active or inactive are those of the source. The calls were made as follows: active = growth percent below 10; inactive = the rest.

Experiments:
Assay in all cases: NCI-60 one-dose screen, 48 h (100 = growth as untreated, 0 = no growth, -100 = all killed)
Conditions in all cases: 10 µM unless noted
[1] = tested on: NCI-H23 lung
[2] = tested on: NCI-H226 lung
[3] = tested on: NCI-H322M lung
[4] = tested on: HOP-62 NSCLC
[5] = tested on: NCI-H460 lung
[6] = tested on: NCI-H522 lung
[7] = tested on: A549/ATCC NSCLC
[8] = tested on: 786-0 renal
[9] = tested on: COLO 205 colon
[10] = tested on: DU-145 prostate
[11] = tested on: K-562 leukemia
[12] = tested on: MALME-3M melanoma
[13] = tested on: MDA-MB-231 breast
[14] = tested on: RXF 393 renal
[15] = tested on: SF-268 CNS
[16] = tested on: SF-295 CNS
[17] = tested on: SF-539 CNS
[18] = tested on: UACC-257 melanoma
[19] = tested on: M14 melanoma
[20] = tested on: HOP-92 NSCLC

Row | SMILES | growth [1] | growth [2] | growth [3] | growth [4] | growth [5] | growth [6] | growth [7] | growth [8] | growth [9] | growth [10] | growth [11] | growth [12] | growth [13] | growth [14] | growth [15] | growth [16] | growth [17] | growth [18] | growth [19] | growth [20]
1 | Cc1ccc([C@H]2C(C(=O)c3ccc(Cl)cc3)C3(N[C@@H]2c2ccccc2)C(=O)Nc2ccc(Cl)cc23)cc1 (some centres not stated) | 52.8% | 61.4% | 67.4% | 65.1% | 39.7% | 43.9% | 33.2% | 39.1% | 44.5% | 71.8% | 22.2% | 87.2% | 50.7% | 27% | 55.8% | 48.2% | 77% | 69.8% | 44.8% | 
2 | C=C1CC[C@@H]2[C@]3(C)COC(c4cn[nH]c4-c4ccc(Br)cc4)O[C@@H]3CC[C@@]2(C)[C@@H]1C/C=C1/C(=O)OCC1O (some centres not stated) | -86.1% (active) | -83.3% (active) | 32% | -46.1% (active) | -82.3% (active) | -57.5% (active) | -30.5% (active) | -95.5% (active) | -54.6% (active) | -78.6% (active) | 7.76% (active) | -70.7% (active) | -65.8% (active) | -89.1% (active) | -13.3% (active) | -65.6% (active) | -94.4% (active) | -71.4% (active) | -69.5% (active) | 
3 | COc1ccc(-c2ccnc(SCc3cc4ccccc4[nH]c3=O)n2)cc1OC | 15.6% | -23.1% (active) | -51.5% (active) | -53.5% (active) | 8.25% (active) | -21.2% (active) | 11.7% | -25.4% (active) | 4.51% (active) | 36.4% | 62.9% | 8.86% (active) | -51.8% (active) | -30.4% (active) | 23% | -78.3% (active) | -84.7% (active) | 29.5% | 45.4% | 
4 | CCCn1cc(-c2nc(Nc3ccc(C(=O)NCCCCNc4cccc5c4C(=O)N(C4CCC(=O)NC4=O)C5=O)cc3)nc3[nH]ccc23)cn1 (configuration not stated) | 65.3% | 20.9% | 7.64% (active) | -1.38% (active) | 107% | 27% | 21.1% | 22.9% | -10.3% (active) | 64.1% | 15.8% | -24.4% (active) | -23.3% (active) | 34.9% | 28.2% | 28.3% | 26.6% | 96.4% | 21.4% | 
5 | COc1c(F)ccc(C(=O)Nc2ccc3nc(NC(=O)C4CCCN(S(=O)(=O)c5cccc(C(F)(F)F)c5)C4)sc3c2)c1F (configuration not stated) | 96.9% | 93.6% | 98.9% | 99% | 79.4% | 85.2% | 79.4% | 60.9% | 84.6% | 91.1% | 62.3% | 94.7% | 85% | -9.56% (active) | 65% | 79.8% | 70.1% | 89.9% | 87.5% | 
6 | CCC(C)(C)c1ccc(OCCCCCCN2CCN(c3ccncc3)CC2)cc1 | 1.24% (active) | 35.6% | 47.6% | 35.1% | -29.7% (active) | 8.93% (active) | 32.8% | -79% (active) | -84.4% (active) | 35.5% | -24.8% (active) | -94.7% (active) | -77.6% (active) | -62.5% (active) | 50.5% | -78% (active) | -72.4% (active) | 18.4% | -68.7% (active) | 
7 | Cc1ccc(S(=O)(=O)c2nc(S(=O)(=O)c3ccc(C)cc3)c(N3CCC(O)CC3)s2)cc1 | 62.5% | 84.6% | 77.3% | 97.5% | 46.2% | 19.7% | 62.1% | 77.1% | 98% | 70% | 29% | 92.2% | 71.8% | 33.6% | 70.3% | 96.6% | 73.7% | 81.6% | 71.2% | 
8 | NS(=O)(=O)c1ccc(-n2cc(-c3cccc(NC(=O)c4cc(N5CCOCC5)cc(C(F)(F)F)c4)c3)nn2)cc1 | 54.7% | 26.2% | 71.4% | 12.9% | 64.3% | 38.2% | 76.7% | 44.9% | 76.9% | 83% |  | 54.1% | 37.4% |  | 41.1% | 54% | 19.3% | 66.3% | 78.8% | 9.47% (active)
9 | Brc1ccc(-c2n(Cc3ccc4ccccc4c3)c(-c3ccccc3)c(-c3ccccc3)[n+]2Cc2ccc3ccccc3c2)cc1 | -89.3% (active) | -51.6% (active) | -99.1% (active) | -83.4% (active) | -81.3% (active) | -90.9% (active) | -88.8% (active) | -79.3% (active) | -78.2% (active) | -100% (active) | 4.96% (active) | -91% (active) | -89.5% (active) | -69.6% (active) | -72.1% (active) | -86.3% (active) | -100% (active) | -89.6% (active) | -90.8% (active) | 
10 | COc1ccc(C(=O)/C=C/c2cccc3ccccc23)cc1S(N)(=O)=O | -20.5% (active) | 32.7% | 14.8% | 18.2% | 2.2% (active) | -67% (active) | 7.01% (active) | -29.8% (active) | -78.6% (active) | 13.2% |  | 30.1% | 21.8% | -59.4% (active) | 14.4% | -61.7% (active) | -83.4% (active) | -42.6% (active) | -74% (active) | 73%
11 | O=C(O)Cn1c(O)c(/C=C2/C=c3cc4c(cc3=NC2=O)OCCO4)sc1=S | 97.7% | 103% | 101% | 105% | 118% | 103% | 114% | 108% | 119% | 118% | 106% | 100% | 103% | 117% | 118% | 94.6% | 107% | 108% | 111% | 
12 | CN(C)CCn1c2ccccc2c2nc3cc(C(F)(F)F)ccc3nc21 | 34.6% | 53.2% | 40.3% | 38.8% | 8.31% (active) | 30.7% | 21.7% | 32.9% | 14% | 31.4% | 19.3% | 25.9% | 37.2% | 42.7% | 52.4% | 27.9% | 26.3% | 45.1% | 40.7% | 
